A selection: hits, their analogues and other compounds. The true share with any hit is near 1.2%.
RGS7-Gao reg – modulates binding of RGS7 to human Galphao. P09471. Multiplexed bead flow cytometry; actives lie on both sides. binding response (% of control), % at 10 µM. 220,000 compounds, 0.35% hits; in the data active means binding response below about 49% or above about 150%; inconclusive means no clear call, values can overlap the other calls; inactive means in between;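 further: fluorescent Galphao held in activated GDP-AlF4 state binding bead-coupled RGS7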
GSH bead fluor – GSH bead compound fluorescence profile; GSH beads flow cytometry, compound fluorescence 488/530 nm; hits give high values; fluorescence (KMESF) at 10 µM; 190,000 compounds, 0.25% hits; in the data active means fluorescence above about 89;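 further: glutathione beads carrying GST-tagged Bcl family fusion proteins plus one bare bead set; values are compound well signal with DMSO vehicle wells as background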
RGS4-Gao reg – human RGS4-Galphao interaction regulation. P09471. 220,000 compounds, 0.33% hits. binding response (% of control), % at 10 µM. Multiplexed bead flow cytometry, RGS4-Galphao binding; actives lie on both sides; in the data active means binding response below about 49% or above about 150%; inactive means in between;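 further: fluorescent Galphao activated with aluminum fluoride binding bead-coupled RGS4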
Avidin bead fluor – compound fluoresces at 488/530 nm on avidin beads. fluorescence (KMESF) at 10 µM. AID 1775. 220,000 compounds, 0.38% hits. compound fluorescence 488/530 nm, flow cytometry; hits give high values; in the data active means fluorescence above about 47
RGS16-Gao HTS – modulates binding between human RGS16 and Galphao. O15492+P09471. bead-based flow cytometry RGS16-Galphao binding, fluorescence; actives lie on both sides. binding response (% of control), % at 10 µM. 220,000 compounds, 0.38% hits. AID 1441; call rule not given here;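 further: Galphao activated by GDP with aluminum fluoride before binding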
Target sequence (O15492 whole entry, looked up): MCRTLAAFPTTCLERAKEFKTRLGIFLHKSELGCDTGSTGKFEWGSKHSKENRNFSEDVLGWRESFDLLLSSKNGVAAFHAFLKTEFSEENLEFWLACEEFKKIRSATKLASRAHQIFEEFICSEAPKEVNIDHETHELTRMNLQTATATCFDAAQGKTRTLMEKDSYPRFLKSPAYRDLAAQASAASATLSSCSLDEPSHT
Target sequence (P09471 whole entry, looked up): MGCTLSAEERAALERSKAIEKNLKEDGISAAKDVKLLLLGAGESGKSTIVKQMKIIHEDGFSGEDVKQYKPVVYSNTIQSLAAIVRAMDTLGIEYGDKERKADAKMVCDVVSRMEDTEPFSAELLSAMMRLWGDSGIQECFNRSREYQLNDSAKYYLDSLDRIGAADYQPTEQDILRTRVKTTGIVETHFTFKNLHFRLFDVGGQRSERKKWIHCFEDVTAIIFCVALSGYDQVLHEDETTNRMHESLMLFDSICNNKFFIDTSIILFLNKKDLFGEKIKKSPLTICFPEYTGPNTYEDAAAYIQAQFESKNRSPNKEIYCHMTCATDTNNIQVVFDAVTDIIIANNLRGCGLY
RGS8-Gao – modulates binding of RGS8 to human Galphao. multiplexed bead flow cytometry; actives lie on both sides. response (percent of control binding), % at 10 µM. 220,000 compounds, 0.34% hits. AID 1423; in the data active means response below about 60% or above about 140%; inactive means in between;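 further: Galphao activated as the GDP aluminium fluoride complex binding bead-coupled RGS8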
Starred values were filed as active, the others as inactive; ? = inconclusive; nt = no result given; + = active, no number; [ ] = another dose, or the depositor's remark.

SMILES	RGS7-Gao reg	GSH bead fluor	RGS4-Gao reg	Avidin bead fluor	RGS16-Gao HTS	RGS8-Gao
O=C(Cn1cnc2ccccc21)NCc1ccccc1	136	33	105	58*	103	101
O=C(O)c1cc(-c2cccnc2)nn1-c1ccccn1	100	260*	99	7	106	99
Cc1cccc(-n2nnnc2SCC(=O)c2cc(C)n(CC3CCCO3)c2C)c1 (stereo unspecified)	99	263*	100	6	101	98
O=C(NNC(=O)C12CC3CC(CC(C3)C1)C2)[C@@H]1C[C@H]1c1ccccc1	102	13	100	9	99	101
Cc1nn(Cc2ccccc2)c(C)c1/C=N/NC(=O)c1ccccc1O	?	nt	103	5	99	101
COc1cccc(C(=O)Nc2c(C)n[nH]c2C)c1	116	17	117	55*	119	105
Cc1cc(NC(=O)CSc2nnc3ccccn23)no1	?	15	101	8	101	101
O=S(=O)(NCCc1cn2ccccc2n1)c1ccc2c(c1)CCCC2	95	16	92	2	96	95
Cc1cccc(NC(=S)N2CCC(c3nc4ccccc4o3)CC2)c1C	42*	30	48*	2	38	55*
O=C1CC(=O)CC(c2ccccc2)C1	96	17	102	9	110	100
CCCCc1ccc(NC(=O)c2ccc(N(C)S(C)(=O)=O)cc2)cc1	?	nt	97	6	99	102
CS(=O)(=O)N1CCc2cc(C(=O)N3CCCC3)ccc21	104	9	106	20	107	103
CCOC(=O)Cc1csc(NC(=O)NC2(C(F)(F)F)Oc3ccc(Cl)cc3O2)n1 (stereo unspecified)	94	251*	95	6	93	97
S=c1nc(C2CC2)n(-c2ccccc2)[nH]1	?	nt	104	nt	101	102
CCc1ccccc1NC(=O)N1CCc2ccccc21	?	nt	100	7	96	102
CC1=NN(c2ccc(Cl)cc2)C(=O)C1	97	18	101	9	96	100
O=C(COc1ncnc2ccccc12)N1CCN(S(=O)(=O)c2ccc(Cl)cc2)CC1	102	264*	98	9	102	100
COc1ccc(Cl)cc1N1C(=O)CC(N2CCc3ccccc32)C1=O (stereo unspecified)	88	264*	92	7	98	94
CCOc1ccc(-c2nn[nH]n2)cc1	105	275*	101	8	106	103
CC/C(=N\NC(N)=O)c1ccc(OC(F)F)cc1	?	nt	91	8	100	100
COc1cccc(-n2cnc3c(sc4nc(N5CCOCC5)c5c(c43)CCCC5)c2=O)c1	98	61	93	23	98	98
CC(C)Cn1c(N)c(C(=O)COC(=O)CCc2nc3ccccc3s2)c(=O)n(C)c1=O	93	11	99	11	100	99
COc1ccc(CCN(C)Cc2ccc(OC)c(OCc3ccccc3)c2)cc1OC	127	32	106	50*	106	106
COC1=C(OC)c2ccccc2C(C(=O)O)N/C1=C(/C)Nc1ccncc1 (stereo unspecified)	102	267*	101	9	102	101
Cc1nnc(SCC(=O)NC(=O)NCc2ccco2)s1	?	10	99	15	101	101
SMILES	RGS7-Gao reg	GSH bead fluor	RGS4-Gao reg	Avidin bead fluor	RGS16-Gao HTS	RGS8-Gao
Cc1nnc(NC(=O)CSc2nnc(CCc3nc4ccccc4[nH]3)n2C)s1	97	5	103	8	102	104
Cc1cc(C)cc(NC(=O)CCn2cnc3cc(C)c(C)cc32)c1	111	13	106	8	168	127
Fc1ccc(NC(=S)N/N=C/c2ccc(F)c(F)c2)cc1	130	22	106	80*	110	102
COc1ccc(NC(=O)/C(C#N)=C\C=C\c2ccco2)cc1	100	13	100	12	116	105
O=C1CCCCCN1Cc1nnc(SCc2nc3ccccc3s2)n1-c1ccccn1	106	257*	103	8	108	101
Cc1cccc(N2CCN(C(=O)COc3cccc4c3OC(C)(C)C4)CC2)c1C	100	12	99	11	99	102
C=CCOC(=O)c1cc(-c2ccc(/C=C3\C(=O)NC(=O)C(C#N)=C3C)o2)ccc1Cl	83	260*	79	5	81	93
CCn1c(CC(=O)Nc2ccc(C)cc2)nnc1SCC(=O)NCCc1ccccc1	111	15	104	49*	106	101
Cc1cccc(-c2nc3ccccc3c(=O)n2NC(=O)c2ccc([N+](=O)[O-])c(C)c2)c1	147	19	107	73*	102	99
Cc1ccc(C(O)P(=O)(OC2CCCCC2)OC2CCCCC2)cc1 (stereo unspecified)	108	38	94	56*	129	104
COc1cccc(NC(=O)N2CCOCC2)c1	97	11	99	37	103	101
COc1ccc(OC)c(/C(O)=C/C(=O)C(=O)Nc2cc(C)cc(C)c2)c1	97	35	97	15	101	100
COc1ccc(C(=O)Nc2cc(C(C)=O)c(C)oc2=O)cc1	?	15	100	9	101	101
CSc1nc2ccc(NS(=O)(=O)c3ccc4c(c3)OCCO4)cc2s1	103	262*	103	4	65	92
CCN1/C(=C/C=C/c2oc3ccc(-c4ccccc4)cc3[n+]2CC)Oc2ccc(-c3ccccc3)cc21	+[activator]	640*	+[activator]	994*	+[activator]	300*[activator]
Fc1ccc2c(Cl)c(-c3nnc(-c4cccs4)o3)sc2c1	101	255*	99	7	101	100
O=C(NC1CCCC1)c1cccc(Oc2ccccc2)c1	99	12	95	7	94	102
O=C(N/N=C/c1ccc(-c2ccc(S(=O)(=O)Nc3ncccn3)cc2)o1)c1cc2ccccc2cc1O	102	28	112	50*	101	100
CC(c1ccccc1)C(Cc1nc2ccccc2[nH]1)c1nc2ccccc2[nH]1 (stereo unspecified)	?	12	101	9	101	103
Cc1cc(NC(=O)C2CCCCC2)n(-c2nc3ccccc3[nH]2)n1	99	10	101	9	102	100
CCOC(=O)C(CSCC(=O)c1ccc(Br)cc1)NC(=O)OC(C)(C)C (stereo unspecified)	104	12	101	8	106	101
O=C(CSc1nc(-c2ccco2)cc(C(F)(F)F)n1)Nc1cccnc1	124	62	98	59*	108	105
C/C(Cc1ccccc1)=N\NC(=O)CNC(=O)c1ccccc1O	?	nt	104	7	103	102
